# Screening results as filed in PubChem BioAssay.
# Hits are enriched below; roughly 7.2% of the tested compounds scored in any of these assays.
# ALR H2O2 inh – inhibitors of human sulfhydryl oxidase ALR; P55789; purified ALR, DTT oxidation, H2O2 HRP-luminol luminescence; inhibition, % (concentration not given with the values); 3.8% of 290,000 active;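 active = mean replicate inhibition above about 79%, with every replicate also reaching it, limit read from the data; inconclusive = only one of the two criteria met; inactive = mean below limit and not every replicate reaching it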
# Target sequence (P55789 whole entry, looked up): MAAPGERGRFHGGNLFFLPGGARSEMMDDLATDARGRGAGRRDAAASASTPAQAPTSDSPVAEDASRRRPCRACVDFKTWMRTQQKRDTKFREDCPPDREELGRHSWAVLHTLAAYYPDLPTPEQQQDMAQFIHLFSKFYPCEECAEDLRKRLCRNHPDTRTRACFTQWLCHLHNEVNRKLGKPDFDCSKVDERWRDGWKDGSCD
# Efflux pump inh – blocks antifungal efflux pumps in multiplex yeast assay; S. cerevisiae Candida pump triplex, Nile Red efflux; inhibition, % at 10 µM; 0.44% of 330,000 active; AID 485275;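 active = plate passing quality check with inhibition over a set limit, or well fluorescence over plate mean plus 4 SD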;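 note: Nile Red retained in pooled yeast measured as flow cytometry median fluorescence; higher means more Nile Red kept so more efflux inhibition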
# AHR act – activates the human aryl hydrocarbon receptor | AHR-responsive luciferase reporter cells, luminescence | activation, % at 5 µM | 2.5% of 320,000 active | AID 2796; in the data active = activation above about 47%
# A1 inh – inhibitors of the anti-apoptotic protein A1, read as caspase activation | MEF A1-2A-BIM cells, Caspase-Glo 3/7 luminescence, 3 h; percent of clofoctol response, vehicle zero | 0.066% of 330,000 active | caspase activation, % (test concentration not listed);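 active = over half of replicate activation scores above 10%, or exactly half above 10 with the replicate mean above 10; inconclusive = replicate mean below 10 yet half the replicates above 10; inactive = over half of replicates below 10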
# VLA-4 inh – inhibition in a human VLA-4 binding assay; P13612; inhibition, % (about 7 µM as worked out from the volumes in the protocol); 0.2% of 330,000 active; AID 2557; VLA-4 expressing cells, ligand binding flow cytometry; in the data active = inhibition above about 50%
# SUMO Mot1 rescue – blocks SUMOylation pathway, rescuing yeast Mot1-301 growth; AID 2716; growth rescue, % at 18.8 µM; S. cerevisiae Mot1-301 growth rescue, ATP luminescence, 38.5C; percent above DMSO median, 100 means doubled; 1% of 320,000 active;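 active = every valid replicate shows activation above 250% relative to neutral control wells; inactive = the rest, any valid replicate at or below 250%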
# Hits are given with their value; – = inactive; ? = inconclusive; · = no result given.
SMILES,ALR H2O2 inh,Efflux pump inh,AHR act,A1 inh,VLA-4 inh,SUMO Mot1 rescue
COc1ccc2c(c1OC)C(=O)N(c1ccccn1)C2,–,–,52.1,–,–,·
COc1cc(/C=N/N2C(C)CCCC2C)cc(Br)c1O (stereo not given),99,–,–,–,–,–
CCN(CC)c1ccc(N2C(=NC(=O)C3CCCO3)SC3CS(=O)(=O)CC32)cc1 (stereo not given),99,–,–,–,–,–
CC(C)c1ccccc1NC(=O)Nc1ccc2c(c1)OCO2,–,–,56,–,–,–
CCCC(C)C(=O)OCC(=O)Nc1ccc(Br)cc1 (stereo not given),–,–,–,–,–,–
COc1ccc(-c2csc3ncnc(N4CCN(S(=O)(=O)c5ccc(C(C)=O)cc5)CC4)c23)cc1,–,–,–,–,–,–
O=C(Nc1ccc(NC(=O)c2ccco2)c(Cl)c1)c1ccccc1,–,–,59.3,–,–,–
Cc1ccc(S(=O)(=O)NNC(=S)Nc2ccc(Cl)cc2)cc1,?,–,–,–,–,–
COC(=O)c1cc(C(=O)OCC(=O)N(C)c2ccccc2)cc([N+](=O)[O-])c1,–,–,–,–,–,–
Cc1ccc2c(CC(=O)Nc3sccc3C(N)=O)coc2c1,85,–,–,–,–,–
COc1cc(O)c(C(CCN2CCCC2)c2ccc(N(C)C)cc2)c(OC)c1 (stereo not given),·,–,–,–,–,–
CCOc1ccc(NC(=O)CSc2nc(O)c(C)c(=O)n2-c2ccc(F)cc2)cc1,100,–,–,–,–,–
Cc1ccc(NC(=O)CN2C(=O)C(=O)N(C3CCCC3)C2=O)cc1Cl,–,–,–,–,–,–
O=C(CN1CCN(Cc2ccccc2)CC1)NNC(=O)c1ccccc1,·,–,–,·,–,·
COc1cc(C(=S)N2CCCC2)ccc1O,94,–,–,–,–,–
COc1ccccc1-c1oc2ccccc2c1C#CC1(O)CCCCC1,–,–,–,–,–,–
COc1cc([C@H]2OC[C@H]3[C@@H]2CO[C@H]3c2ccc(O)c(OC)c2)ccc1O,98,–,–,–,–,–
O=C(Nc1cccc(C(=O)O)c1)Nc1ccc2c(c1)OCO2,–,–,–,–,–,–
Cc1nc2ccccc2nc1SCC(=O)c1ccccc1,–,–,48.0,–,–,–
COc1ccc(CCNC(=O)c2ccc(-c3ccc([N+](=O)[O-])cc3)o2)cc1OC,–,–,–,–,–,–
COc1ccc2[nH]c(=O)c(CN(CC3CCCO3)S(=O)(=O)c3ccccc3F)cc2c1 (stereo not given),–,–,–,–,–,–
Cc1nc2c3ccccc3nc(NNC(=O)CCC(=O)NC(C)C)n2n1,–,–,–,–,–,–
Cc1ccc(Nc2nc(CSc3n[nH]c(N)n3)cs2)cc1,98,–,–,–,–,–
COC(=O)CSc1nnc(CNC(=O)c2cc(OC)cc(OC)c2)n1-c1ccc(F)cc1,·,–,–,–,–,–
O=C(N/C(=C\c1ccc(Br)cc1)c1nc2ccccc2[nH]1)c1ccco1,–,–,75,–,–,–
SMILES,ALR H2O2 inh,Efflux pump inh,AHR act,A1 inh,VLA-4 inh,SUMO Mot1 rescue
CCn1c(CCn2c3ccccc3c3ccccc32)n[nH]c1=S,88.2,–,–,–,–,–
N#Cc1ccc(C(=O)OCC(=O)N2CCOCC2)cc1,–,–,–,–,–,–
Clc1ccc(-c2nc3n(n2)Cc2ccccc2-3)cc1,·,–,74,–,–,–
COc1cc(C(C)=O)ccc1OCC(=O)Nc1cc(C)on1,–,–,–,–,–,–
O=C(Nc1cccc2ncccc12)c1ccc(-c2ccc(Br)cc2)o1,–,–,53,–,–,–
Cc1ccc2nc(SCC(=O)NCc3ccco3)c(C)cc2c1,97.9,–,–,–,–,–
O=C(NCC1CC1)c1cc(-c2ccccc2)nn1CC1CC(c2cccnc2)=NO1 (stereo not given),–,–,–,–,–,–
C=CCn1c(SCC(=O)Nc2cccc3ccccc23)nc(O)c(CC)c1=O,98,–,–,–,–,–
COc1cccc(-c2nc(CS(=O)(=O)CC(=O)NCCCN3CCc4ccccc4C3)c(C)o2)c1,99.0,–,–,–,–,–
CN(C)c1nc(-c2cn(CCC#N)c3ccccc23)cs1,–,–,62,–,–,–
c1coc(-c2nnc(SCc3nc4ccccc4[nH]3)o2)c1,–,–,49,–,–,–
CC(=O)O[C@H]1C(=O)[C@@]2(C)[C@H]([C@H](OC(=O)c3ccccc3)[C@]3(O)C[C@H](OC(=O)[C@H](O)[C@@H](NC(=O)c4ccccc4)c4ccccc4)C(C)=C1C3(C)C)[C@]1(OC(C)=O)CO[C@@H]1C[C@@H]2O,·,–,–,–,–,–
O=C(c1ccc(N2CCN(C(=O)c3ccccc3)CC2)cc1)c1cccc(F)c1,–,–,–,–,–,–
NC(=O)c1ccsc1NC(=O)COC(=O)c1cc(Cl)ccc1O,–,–,–,–,–,–
C=CCN=C1SC(C)(C)C(=O)N1S(=O)(=O)c1ccc(C)cc1,–,–,–,–,–,–
O=C(NC(=S)Nc1cc(-c2nc3ccccc3[nH]2)ccc1Cl)c1ccc2c(c1)OCO2,–,–,84,–,–,–
CCc1nn(CC(=O)NCc2ccccc2Cl)c(=O)c2cccn12,–,–,–,–,–,–
O=c1c2ccccc2nc2c3ccccc3c(NCc3cccnc3)nn12,–,–,–,–,–,–
COc1ccc(CCNC(=O)CCOc2ccc(C)cc2)cc1OC,–,–,–,6.1,–,–
COc1ccc(CN2CCN(Cc3cc4ccccc4o3)CC2CCO)cc1C (stereo not given),–,–,–,–,–,–
O=C(NC(Nc1ccccn1)C(Cl)(Cl)Cl)c1ccccc1 (stereo not given),–,–,–,–,–,–
Cc1nc(SCc2ccc(C(=O)O)cc2)nc2c1CCCC2,96,–,–,–,–,–
NNC(=O)c1oc2nc(-c3cccs3)cc(-c3ccco3)c2c1N,–,–,48.5,–,–,–
Cc1ccc(NC(=O)c2ccc(=O)[nH]n2)cc1C,–,–,–,–,–,–
CCCCn1c(SCc2nc(N)nc(N3CCCCC3)n2)nc2c1c(=O)n(C)c(=O)n2C,–,–,–,–,–,–
N/C(=N\OC(=O)c1cccc(Cl)c1)c1cccnc1,–,–,75,–,–,–
COc1cc(NC(=O)CN2c3ccccc3CC2C)cc(OC)c1OC (stereo not given),97,–,–,–,–,–
CCOCCOC(=O)c1[nH]c2c(c1C)C(=O)CC(c1cccs1)C2 (stereo not given),–,–,–,5.9,–,–
